33 compounds from the supplement of paper PMC6763611 can be followed below.

The test system of this experiment is Plasmodium falciparum NF54. Kind of experiment: growth inhibition relative to untreated control; higher = more inhibition. The settings on record: 72 h. The procedure, abridged:
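Two media were used: minimal RPMI, and minimal RPMI carrying the chorismate end-products folate, pABA, pHBA, tyrosine, phenylalanine and tryptophan at 2.2 μM, 7.3 μM, 7.3 μM, 111 μM and 90 μM for the first five. In these media, P. falciparum NF54 ring stages (1% hematocrit, 1% parasitemia, 100 μL/well) were exposed in dark 96-well half-area plates to a single 5 μM or 1 μM test-compound dose for 72 h at 37 °C. Growth inhibition was then assessed with SYBR Green against untreated wells, subtracting background from uninfected erythrocytes.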

The mark [1] stands for this setting: 1 µM, MM + chorismate end-products (CM screening medium).
Setting [2] is: 5 µM, MM + chorismate end-products (CM screening medium).

On to `Cc1noc(C)c1C(=O)N1CCCC(c2[nH]c3c(C)cccc3c2-c2ccncc2)C1` (configuration not stated), for which the growth inhibition is, setting by setting: under setting [1], 97.7%; (1 µM, minimal medium (MM)) 95.3%; under setting [2], 92.6%; (5 µM, minimal medium (MM)) 92.4%.
The corresponding values for `CCCCCCCCCCCCCCCCOP(=O)([O-])OCC[N+](C)(C)C` are 35.9%, 19%, 3.26% and 8.75%.
With `Cc1cc(C)n(-c2ccc(NC(=O)C3CCN(Cc4cnc(C)s4)CC3)cc2)n1`, the growth inhibition by setting is: under setting [1], 31%; (1 µM, minimal medium (MM)) 27.5%; under setting [2], 43.6%; (5 µM, minimal medium (MM)) 10.6%.
The corresponding values for `CCn1ncc2c(NC3CCOCC3)c(CNC(=O)c3ccnn3C)c(C)nc21` are 63.5%, above 100%, 92.6% and 91.4%.
The corresponding values for `Cc1ccc(-c2nc(CN(Cc3ccccn3)C(C)C)cs2)o1` are 47.7%, 20.3%, 81.7% and 49.2%.
The corresponding values for `COc1cccc(OCC(=O)c2ccc(Br)cc2)c1` are below 0%, below 0%, below 0% and below 0%.
Regarding `CNC(=O)C1Cc2ccccc2N1C(=O)Cc1ccc(F)cc1` (configuration not stated), the growth inhibition was 10.9% under setting [1]; below 0% (1 µM, minimal medium (MM)); below 0% under setting [2]; below 0% (5 µM, minimal medium (MM)).
For the compound `COc1cccn2c(C(=O)N3CCCCC3)c(C(F)(F)F)nc12`, the growth inhibition is 12.4% under setting [1]; 15.1% (1 µM, minimal medium (MM)); below 0% under setting [2]; below 0% (5 µM, minimal medium (MM)).
As for `CC(C)(C)OC(=O)N1CCN(c2nccc(-c3ccc(-c4ccc(Cl)cc4)s3)n2)CC1`, the growth inhibition is below 0% under setting [1]; 2.86% (1 µM, minimal medium (MM)); 64.1% under setting [2]; 11.6% (5 µM, minimal medium (MM)).
For `Clc1ccc(-n2cc(COc3ccnc4ccccc34)nn2)cc1`, the growth inhibition is 4.03% under setting [1]; below 0% (1 µM, minimal medium (MM)); 32.4% under setting [2]; 16% (5 µM, minimal medium (MM)).
On the same counts, the results for `OCCc1ccc(Nc2nccc(-c3nnc4ccccn34)n2)cc1` are 82.3%, 80.1%, 65.5% and 52.1%.
On the same counts, the results for `Nc1ncc(-c2cn[nH]c2)cc1-c1nc2cc(Cl)cnc2[nH]1` are 97%, 97%, above 100% and 94.3%.
The corresponding values for `N=C(N)c1ccc(OCCCCCOc2ccc(C(=N)N)cc2)cc1` are 98.6%, 96.8%, 99.4% and 94%.
Regarding `CCCCN(CCCC)c1c(C#N)cc(S(=O)(=O)Nc2ccccc2)cc1C#N`, the growth inhibition is below 0% under setting [1]; below 0% (1 µM, minimal medium (MM)); 39.9% under setting [2]; 35.7% (5 µM, minimal medium (MM)).
For the compound `CN(C)c1cc(NC(=O)Nc2ccccc2)c2ccccc2n1`, the growth inhibition stood at 96% under setting [1]; 95.6% (1 µM, minimal medium (MM)); 88.6% under setting [2]; 87.9% (5 µM, minimal medium (MM)).
Regarding `N#Cc1nc(-c2ccccc2F)oc1NCCc1ccccc1`, the growth inhibition under setting [1] is below 0%; the growth inhibition (1 µM, minimal medium (MM)) was below 0%; the growth inhibition under setting [2] was below 0%; the growth inhibition (5 µM, minimal medium (MM)) was found to be 15.2%.
Turning to `c1ccc(Oc2ccc(-c3cc(C4CCOCC4)[nH]n3)cc2)cc1`, the growth inhibition is 1.03% under setting [1]; below 0% (1 µM, minimal medium (MM)); below 0% under setting [2]; below 0% (5 µM, minimal medium (MM)).
Consider `Clc1ccc(Cl)c(CO[C@H]2CCCC[C@@H]2n2ccnc2)c1`, for which the growth inhibition is below 0% under setting [1]; below 0% (1 µM, minimal medium (MM)); 67.1% under setting [2]; 9.72% (5 µM, minimal medium (MM)).
As for `CC(C)(C)c1ccc(N[C@@H]2CCCC[C@H]2NC(=O)c2ccco2)cc1`, the growth inhibition is 20.8% under setting [1]; 20.6% (1 µM, minimal medium (MM)); below 0% under setting [2]; 1.67% (5 µM, minimal medium (MM)).
On the same counts, the results for `c1coc(CNc2nc(N3CCCCC3)nc3ccccc23)c1` are 68.6%, 35.7%, 67.2% and 67.2%.
Consider `CC(C)(C)OC(=O)N1CCC(Cn2nc(-c3cnc4ccccc4c3)c3c(N)ncnc32)CC1`, for which the growth inhibition was above 100% under setting [1]; below 0% (1 µM, minimal medium (MM)); 64.1% under setting [2]; 52.3% (5 µM, minimal medium (MM)).
As for `O=C(C1CCCCC1)N1CC(=O)N2CCc3ccccc3C2C1` (configuration not stated), the growth inhibition runs as follows: under setting [1], below 0%; (1 µM, minimal medium (MM)) 15.5%; under setting [2], 0.306%; (5 µM, minimal medium (MM)) below 0%.
Consider `Cc1[nH]c2cc(F)cc(F)c2c(=O)c1-c1ccc(Oc2ccc(OC(F)(F)F)cc2)cc1`, for which the growth inhibition runs as follows: under setting [1], 98.6%; (1 µM, minimal medium (MM)) 97.7%; under setting [2], 87.3%; (5 µM, minimal medium (MM)) above 100%.
The corresponding values for `CNc1cc(C)nc(C2CN(C(=O)c3n[nH]c4ccccc34)CCO2)c1` (configuration not stated) are 16.4%, 10.7%, 41.7% and 21.7%.
The corresponding values for `C[C@H]1COc2c(N3CCN(C)CC3)c(F)cc3c(=O)c(C(=O)O)cn1c23` are 17.1%, below 0%, 5.29% and 15.8%.
As to `CC(C)(CN)c1nc(-c2ccc(Cl)c(O)c2)c(-c2ccnc(N)n2)[nH]1`, the growth inhibition is, setting by setting: under setting [1], 78.9%; (1 µM, minimal medium (MM)) 70.8%; under setting [2], 30.1%; (5 µM, minimal medium (MM)) 6.08%.
The corresponding values for `CCNC(=O)C(C)Nc1nc(-c2cccnc2)nc2sc(C)c(C)c12` (configuration not stated) are 5.05%, below 0%, 16.8% and 31.6%.
Take `O=C(NC1CCN(c2ccnc3ccccc23)C1)c1cccc(C(F)(F)F)c1` (configuration not stated): the growth inhibition runs as follows: under setting [1], 80.7%; (1 µM, minimal medium (MM)) above 100%; under setting [2], 96.9%; (5 µM, minimal medium (MM)) 66.7%.
The corresponding values for `C[C@H](c1ccc2c(c1)CCCC2)N(C)c1ncc2c(N)nc(N)nc2n1` are 8.99%, 2.84%, 36% and 15.3%.
On the same counts, the results for `COc1ccc(-c2cnc3ccc(NCc4ccc(S(N)(=O)=O)cc4)nn23)cn1` are 73.3%, 77.2%, 95.9% and 92.1%.
On the same counts, the results for `CS(=O)(=O)c1cccc(-c2cnc3[nH]cc(-c4ccc(CCC(=O)O)cc4)c3c2)c1` are 79%, 70.7%, above 100% and 86.2%.
Turning to `Nc1ncnc2[nH]nc(Cc3cccc4ccccc34)c12`, the growth inhibition under setting [1] was 12.3%; the growth inhibition (1 µM, minimal medium (MM)) amounted to 22.2%; the growth inhibition under setting [2] was below 0%; the growth inhibition (5 µM, minimal medium (MM)) is below 0%.
Consider `O=C(Nc1cccc(Cl)c1)c1cnc(N2CCN(c3ccncc3)CC2)c(Cl)c1`, for which the growth inhibition runs as follows: under setting [1], 90.3%; (1 µM, minimal medium (MM)) above 100%; under setting [2], 99.9%; (5 µM, minimal medium (MM)) 87.9%.
